Results as given in PubChem BioAssay AID2280 (The Scripps Research Institute Molecular Screening Center, 2010).
About 1,400 (0.44%) of roughly 320,000 compounds were called active. The sample holds actives, similar compounds and a random draw of the others, so the mix is not that of the screen.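 Rule for the calls: active = percent inhibition above a per-plate cutoff, the plate mean of test compounds plus 3 SD (cut at about 30% in these data); inactive = the rest.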

What follows are compounds tested against Female germline-specific tumor suppressor gld-1 (Caenorhabditis elegans) (UniProt Q17339) (assay: small molecules blocking C. elegans GLD-1 RNA recognition – biochemical, fluorescence polarization, primary screen (AID 2280;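 note: 0% = DMSO wells with GLD-1 and probe and 100% = wells lacking GLD-1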)). Settings: purified GLD-1 + fluorescein TGE RNA, at 5.96 µM, hits give high values.
Chain of Female germline-specific tumor suppressor gld-1 (Caenorhabditis elegans) (Q17339 whole entry, looked up): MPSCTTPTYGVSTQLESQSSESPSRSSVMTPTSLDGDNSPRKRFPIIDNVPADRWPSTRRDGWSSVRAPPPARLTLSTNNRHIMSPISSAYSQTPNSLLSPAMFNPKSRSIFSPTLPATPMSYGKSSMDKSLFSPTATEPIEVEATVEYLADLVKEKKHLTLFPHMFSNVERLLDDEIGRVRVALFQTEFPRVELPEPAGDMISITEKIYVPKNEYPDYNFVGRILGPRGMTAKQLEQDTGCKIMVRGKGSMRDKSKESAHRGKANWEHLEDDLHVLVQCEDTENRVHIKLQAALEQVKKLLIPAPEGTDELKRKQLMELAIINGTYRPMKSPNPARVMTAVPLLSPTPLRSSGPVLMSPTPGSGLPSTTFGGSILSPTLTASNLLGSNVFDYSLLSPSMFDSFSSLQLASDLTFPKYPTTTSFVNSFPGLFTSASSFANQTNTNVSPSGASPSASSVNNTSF

| SMILES | inhibition |
| --- | --- |
| CC(C)c1nc2sc3c(c2c(=O)n1N)CC(C)(C)OC3 | 2.68% (inactive) |
| CCCN1CC=C2C(C#N)=C(N)C(C#N)(C#N)C(c3cc(OC)ccc3OC)C2C1 (centres undefined) | 49% (active) |
| CCOC(=O)C(Cc1ccccc1)NC(=O)CCC(=O)c1ccc(OC)cc1 (centres undefined) | 2.6% (inactive) |
| FC(F)(F)c1cccc(Nc2ncnc3ccccc23)c1 | 8.73% (inactive) |
| COc1cc([C@H](Cc2ccccc2)NC(C)=O)oc(=O)c1 | 43.8% (active) |
| O=C1c2ccccc2C(=O)c2c1cccc2N1CCN(C/C=C/c2ccccc2)CC1 | 9.38% (inactive) |
| CCOc1ccc(C(=O)NC2CCN(C(=O)Nc3ccccc3OC)CC2)cc1 | 0.46% (inactive) |
| O=C(Cn1cnc2ccccc21)Nc1ccccc1-c1ccccc1 | 1.53% (inactive) |
| N#C/C(=C(\O)C(F)(F)F)c1nnc2n1CCCCC2 | 51.1% (active) |
| Cc1cc2nc3c(=O)n(Cc4ccccc4)c(=O)[nH]c3nc2cc1N | 190% (active) |
| CCOC(=O)CN(C)S(=O)(=O)c1ccc(-c2cc(C(=O)OC)sc2C(F)(F)F)cc1 | 9.97% (inactive) |
| NNC(=O)c1oc2nc(-c3ccccc3)cc(-c3ccco3)c2c1N | -23.7% (inactive) |
| CNC(=O)c1[nH]cnc1C(=O)N[C@@H](CC(C)C)C(=O)OCc1ccccc1 | 10.1% (inactive) |
| Cc1cccc(-n2ncc3c(=O)[nH]c(SCC(=O)Nc4cc(C)on4)nc32)c1 | 2.41% (inactive) |
| CN(CCOc1ccccc1)C(=O)c1cc(-c2ccco2)nc2ccccc12 | 44.1% (active) |
| CC1CCN(C(=O)Cn2nnnc2CN2CCOCC2)CC1 | 0.79% (inactive) |
| COC(=O)C1=C(NC(=O)C(C)(C)C)CCS1 | 5.48% (inactive) |
| O=C(NCCSCc1ccccc1)c1ccc(Cl)c(S(=O)(=O)N2CCOCC2)c1 | 7.47% (inactive) |
| Cc1ccc(/C=C(\C#N)C(=O)Nc2cccc3ncccc23)o1 | 59.6% (active) |
| CC(C)(C)C(=O)CSc1ccc(S(=O)(=O)N2CCCC2)cn1 | 4.63% (inactive) |

| SMILES | inhibition |
| --- | --- |
| COc1ccc(C(C(=O)NC(C)(C)C)N(Cc2ccc(F)cc2)C(=O)CCC(=O)Nc2cc(C)on2)cc1 (centres undefined) | 3.47% (inactive) |
| CC(C)n1cnc2c(NCc3ccccc3)cc(OCC3CCN(C)CC3)cc21 | -21.3% (inactive) |
| Cc1[nH]c2ccccc2c1CCN(Cc1cccs1)C(=S)NC(C)(C)C | 5.63% (inactive) |
| C=CCSc1nnc2c(n1)-c1cccc3cccc-2c13 | -2.48% (inactive) |
| CC(=O)N/C(=N/c1nc(C)cc(C)n1)Nc1ccc(F)cc1F | -1.91% (inactive) |
| CC/C(C)=N/Nc1nc2sc3c(c2c(=O)[nH]1)CC(C)(C)OC3 | 62.3% (active) |
| COC(=O)c1c(NC(=O)CN2CCN(S(=O)(=O)c3ccccc3[N+](=O)[O-])CC2)sc2c1CCC(C)C2 (centres undefined) | 1.69% (inactive) |
| CCOc1cc(C2C(C(=O)OC)=CN(C3CCCC3)C=C2C(=O)OC)cc(Br)c1O | 44.7% (active) |
| CCn1c(=S)[nH]c2sc3c(c2c1=O)CCCCC3 | -5.76% (inactive) |
| N#C[C@]1(S(=O)(=O)c2ccccc2)C[C@@H]2ON=C(c3cccc(Br)c3)[C@@H]2C1 | -1.68% (inactive) |
| C=CCOc1cccc(C2C(C(=O)c3ccc(C)o3)=C(O)C(=O)N2CCCn2ccnc2)c1 (centres undefined) | 5.89% (inactive) |
| COC(=O)c1cn(C)c2ccc(S(=O)(=O)N3CC(C)CC(C)C3)cc2c1=O (centres undefined) | 3.86% (inactive) |
| COC(=O)C1=CN(Cc2ccc(OC)cc2)C=C(C(=O)OC)C1c1ccc(O)c(OC)c1 | 4.18% (inactive) |
| COc1cc(C(=O)NCc2cc3cc(Cl)ccc3n2C)cc(OC)c1OC | -2.07% (inactive) |
| COc1ccc(C2C(C#N)=C(N)N(c3ncn[nH]3)C3=C2C(=O)CCC3)cc1 (centres undefined) | 2.28% (inactive) |
| CSc1cccc(NC(=O)CN2C(=O)COc3ccc(S(=O)(=O)N4CCOCC4)cc32)c1 | -0.09% (inactive) |
| CNC(=O)c1cccc2nc3ccccc3nc12 | 3% (inactive) |
| C=CCN(Cc1nc(-c2cc(OC)c3c(c2)OCO3)oc1C)C1CCS(=O)(=O)C1 (centres undefined) | 3% (inactive) |
| CC1CN(C(=O)CCC(=O)NCCCN2CCC(Cc3ccccc3)CC2)c2cc(Cl)ccc2O1 (centres undefined) | 5.77% (inactive) |
| CCSc1nc2sc3c(c2c(=O)[nH]1)CC(C)(C)OC3 | -5.06% (inactive) |

| SMILES | inhibition |
| --- | --- |
| Cc1ccccc1SCC(=O)OCC(=O)N1CC(=O)Nc2ccccc21 | 1.92% (inactive) |
| CC(C)n1cnc2c(NCc3ccccc3)cc(N[C@@H](CO)Cc3ccccc3)cc21 | 43.8% (active) |
| COc1ccccc1C1CCN(c2ccc([N+](=O)[O-])cn2)CC1 | 3.13% (inactive) |
| Cc1cc(N2C(=O)C(O)=C(C(=O)c3ccc(C)o3)C2c2ccc(OCc3ccccc3)cc2)no1 (centres undefined) | 12.7% (inactive) |
| O=C(Nc1ccccc1)N1CCN(C(=O)Nc2ccccc2)CC1 | 3.08% (inactive) |
| CC1CC(C)CN(S(=O)(=O)c2cccc(C(=O)N3C(=O)c4cccc(N)c4C3=O)c2)C1 (centres undefined) | 31.4% (active) |
| Cc1ccc(S(=O)(=O)N2CCC3(CC2)OCCO3)c(C)c1 | -2.29% (inactive) |
| O=S(=O)(NCCCCCCNS(=O)(=O)c1c(F)cccc1F)c1ccc2c(c1)OCCO2 | -2.33% (inactive) |
| Cc1cnc(CN(C)C(=O)CC2C(=O)NCCN2Cc2cccc(F)c2F)[nH]1 (centres undefined) | 9.56% (inactive) |
| Oc1ccc2ccccc2c1N=Nc1nccs1 | 33.5% (active) |
| CCOCC(=O)NCc1ccc2c(c1)cc(C)n2C | 25.6% (inactive) |
| O=C(CSc1ccc2nnc(-c3ccccc3)n2n1)N1CCCc2ccccc21 | -1.09% (inactive) |
| Cc1ccc(CNC(=O)C2CCCN2S(=O)(=O)c2ccc3c(c2)C(C)(C)C(=O)N3C)cc1 (centres undefined) | -3.08% (inactive) |
| CC(C)OC(=O)CN1C(=O)C(=O)c2ccccc21 | -0.34% (inactive) |
| C=CCOc1cccc(C2C(C(=O)c3ccc(C)o3)=C(O)C(=O)N2c2nnc(C)s2)c1 (centres undefined) | 91.3% (active) |
| COC(=O)c1sc(NC(=S)NC(=O)c2ccc(C)cc2)nc1C | 60.9% (active) |
| Cc1ccc(S(=O)(=O)c2c[nH]c3ccc(Cl)cc3c2=O)cc1 | 1.43% (inactive) |
| CCOc1cc(/C=C2/N=C(c3ccc(C(C)(C)C)cc3)OC2=O)cc(Cl)c1OS(C)(=O)=O | 4.12% (inactive) |
| COc1ccccc1C(=O)Nc1nc2nc(-c3ccccc3)cc(=O)n2[nH]1 | 0.62% (inactive) |
